Assay [1] deals with PRMT1 (protein arginine N-methyltransferase 1). As to the kind of experiment: PRMT1 binders on small-molecule microarrays, primary screen, biochemical, small-molecule microarray, 635 nm fluorescence (AID 1088).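 Further: binding of Prmt1 protein to compounds spotted on small-molecule microarray slides.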 To be noted: small-molecule microarray binding, higher = more signal.
Assay [2] is described as follows: yeast growth modulation, basal conditions, primary screen, YJM789 clinical isolate, OD600, 24 h (AID 1089).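 Further: growth of clinical yeast isolate S. cerevisiae YJM 789 seeded 1000 cells per well; test concentration not given here.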 To be noted: S. cerevisiae YJM789 growth, higher = more signal, called active from +8 up or from −8 down.
A short description of assay [3]: fission yeast growth modulation, primary screen, strain 972, OD600, 24 h, no modulator (AID 1090).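 Further: basal condition with compound alone and no growth modifier present; test concentration not given here.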 To be noted: S. pombe 972 growth, higher = more signal, called active from +8 up or from −8 down.
A short description of assay [4]: S. cerevisiae growth modulation with rapamycin, primary screen, strain BY4716, OD600, 96 h (AID 1091). Further: test concentration not given here. To be noted: higher = more signal, called active from +8 up or from −8 down.
The target of assay [5] is Torsin-1A-interacting protein 2 (Homo sapiens) (UniProt Q8NFQ8). As to the kind of experiment: LULL1 binders on small-molecule microarray, primary screen, cell lysate, human LULL1 lysate, 635/667 nm fluorescence (AID 1092).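 Further: probe is lysate of COS7 cells overexpressing human LULL1; score merges per-feature 667 nm fluorescence with signal-to-noise.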 To be noted: hLULL1 lysate binding, 635 nm fluorescence, higher = more signal.
The nature of assay [6]: E. coli growth modulation, two-sided OD650, primary screen, E. coli filamentation project, strain DRC41, 24 h (AID 1093).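 Further: MC1000 strain lacking acrAB efflux and sulA so SOS filamentation is blocked; test concentration not given here.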 To be noted: OD650, 24 h, higher = more signal, called active from +8 up or from −8 down.
Assay [7] can be described thus: small-molecule microarray binders of probe aLefty2, primary screen, biochemical, biotinylated probe, 635/667 nm fluorescence (AID 1094).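 Further: score merges spot fluorescence near 667 nm with spot signal-to-noise ratio.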 To be noted: higher = more signal.
The subject of assay [8] is Noggin (protein binding on small-molecule microarray). As to the kind of experiment: Noggin binders on small-molecule microarray, primary screen, biochemical, 635/667 nm fluorescence (AID 1095).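 Further: score merges 667 nm feature fluorescence with signal to noise over triplicate slides.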 To be noted: 635 nm fluorescence, higher = more signal.
In assay [9] the target is Neurogenic locus notch homolog protein 3 (Homo sapiens) (UniProt Q9UM47). Put plainly: NOTCH3 binders on small-molecule microarray, primary screen, biochemical, 635/667 nm fluorescence (AID 1096). To be noted: NOTCH3 binding, 635 nm fluorescence, higher = more signal.
A short description of assay [10]: small-molecule microarray binders of probe aEGFR, primary screen, biochemical, biotinylated probe, 635/667 nm fluorescence (AID 1097).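 Further: probe is a biotinylated anti-EGFR antibody binding compounds printed on slides; score combines fluorescence near 667 nm and signal to noise of each spot.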 To be noted: higher = more signal.
In assay [11] the test system is Plasmodium falciparum Sir2 (PF13_0152, Sir2A). As to the kind of experiment: pfSir2 binders on small-molecule microarrays, primary screen, biochemical, small-molecule microarray, 635 nm fluorescence (AID 1098).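 Further: score merges spot fluorescence intensity with its signal-to-noise ratio.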 To be noted: small-molecule microarray binding, fluorescence 635 nm; higher = more signal.
Assay [12] can be described thus: small-molecule microarray binders of probe aDKK1, primary screen, biochemical, biotinylated probe, 635/667 nm fluorescence (AID 1099).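 Further: score merges 667nm spot fluorescence with signal to noise across triplicate slides; reference of the scale not given here.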 To be noted: higher = more signal.
Assay [13] in a line: small-molecule microarray binders of probe aCHRDL2, primary screen, biochemical, biotinylated probe, 635/667 nm fluorescence (AID 1100). To be noted: higher = more signal.
A short description of assay [14]: splicing luciferase reporter signal modulators, primary screen, spliceosome inhibition project, cell-based, HEK293, splice +/- reporter (AID 1101).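 Further: HEK293 cells carrying a splicing-competent luciferase reporter gene; test concentration not given here.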 To be noted: luminescence, 24 h, higher = more signal, called active from +8 up or from −8 down.
For assay [15], the target named is Fibroblast growth factor 10 (Homo sapiens) (UniProt O15520). As to the kind of experiment: FGF10 binders on small-molecule microarrays, primary screen, biochemical, small-molecule microarray, 635 nm fluorescence (AID 1102). To be noted: FGF10 binding, fluorescence 635 nm, higher = more signal.
Assay [16] has as its system glycogen synthase kinase-3 (GSK3A per assay name; protocol says GSK3B). As to the kind of experiment: GSK3 binders on small-molecule microarrays, primary screen, biochemical, small-molecule microarray, 635 nm fluorescence, GSK3A (AID 1103). Further: the record names both GSK3A and GSK3B. To be noted: small-molecule microarray binding, fluorescence 635 nm; higher = more signal.
The target in assay [17] is Epidermal growth factor receptor (Homo sapiens) (UniProt P00533). As to the kind of experiment: EGFR binders on small-molecule microarrays, primary screen, biochemical, small-molecule microarray, 635 nm fluorescence (AID 1104).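 Further: score merges 667 nm emission intensity with spot signal to noise over triplicate slides.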 To be noted: EGFR binding, higher = more signal.
In assay [18] the target is Follistatin-related protein 3 (Homo sapiens) (UniProt O95633). Put plainly: FSTL3 binders on small-molecule microarrays, primary screen, biochemical, small-molecule microarray, 635 nm fluorescence (AID 1105).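 Further: score merges emission near 667 nm and signal to noise per printed spot across three slides.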 To be noted: FSTL3 binding, higher = more signal.
Assay [19] has as its target Dickkopf-related protein 1 (Homo sapiens) (UniProt O94907). Put plainly: DKK1 binders on small-molecule microarrays, primary screen, biochemical, small-molecule microarray, 635 nm fluorescence scan (AID 1106).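 Further: score merges emission near 667 nm with signal to noise over three replicate slides.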 To be noted: DKK1 binding, higher = more signal.
The subject of assay [20] is Inhibin beta A chain (activin A). As to the kind of experiment: INHBA (activin A) binders on microarrays, primary screen, biochemical, small-molecule microarray, 635 nm fluorescence scan (AID 1107).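 Further: mouse activin A protein probed at 4.33 µg/mL on printed slides; score merges bound-protein fluorescence near 667 nm with spot signal-to-noise.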 To be noted: small-molecule microarray binding, higher = more signal.

The structures appear in SMILES notation. Calls of active or inactive are those of the source.

Torsin-1A-interacting protein 2 (Homo sapiens), sequence (Q8NFQ8 whole entry, looked up): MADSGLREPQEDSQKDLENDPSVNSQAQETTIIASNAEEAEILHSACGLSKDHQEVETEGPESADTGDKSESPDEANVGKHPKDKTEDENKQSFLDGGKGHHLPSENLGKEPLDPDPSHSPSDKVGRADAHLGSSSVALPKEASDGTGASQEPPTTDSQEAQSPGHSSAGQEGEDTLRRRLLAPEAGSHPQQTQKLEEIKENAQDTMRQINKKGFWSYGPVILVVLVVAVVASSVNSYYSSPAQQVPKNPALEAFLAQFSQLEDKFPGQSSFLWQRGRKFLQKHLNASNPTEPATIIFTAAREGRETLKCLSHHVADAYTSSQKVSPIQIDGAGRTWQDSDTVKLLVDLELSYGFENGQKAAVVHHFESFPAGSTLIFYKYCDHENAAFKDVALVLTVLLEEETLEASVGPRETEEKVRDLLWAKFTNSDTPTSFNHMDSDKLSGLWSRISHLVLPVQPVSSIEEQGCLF
Neurogenic locus notch homolog protein 3 (Homo sapiens), sequence (Q9UM47 whole entry, looked up): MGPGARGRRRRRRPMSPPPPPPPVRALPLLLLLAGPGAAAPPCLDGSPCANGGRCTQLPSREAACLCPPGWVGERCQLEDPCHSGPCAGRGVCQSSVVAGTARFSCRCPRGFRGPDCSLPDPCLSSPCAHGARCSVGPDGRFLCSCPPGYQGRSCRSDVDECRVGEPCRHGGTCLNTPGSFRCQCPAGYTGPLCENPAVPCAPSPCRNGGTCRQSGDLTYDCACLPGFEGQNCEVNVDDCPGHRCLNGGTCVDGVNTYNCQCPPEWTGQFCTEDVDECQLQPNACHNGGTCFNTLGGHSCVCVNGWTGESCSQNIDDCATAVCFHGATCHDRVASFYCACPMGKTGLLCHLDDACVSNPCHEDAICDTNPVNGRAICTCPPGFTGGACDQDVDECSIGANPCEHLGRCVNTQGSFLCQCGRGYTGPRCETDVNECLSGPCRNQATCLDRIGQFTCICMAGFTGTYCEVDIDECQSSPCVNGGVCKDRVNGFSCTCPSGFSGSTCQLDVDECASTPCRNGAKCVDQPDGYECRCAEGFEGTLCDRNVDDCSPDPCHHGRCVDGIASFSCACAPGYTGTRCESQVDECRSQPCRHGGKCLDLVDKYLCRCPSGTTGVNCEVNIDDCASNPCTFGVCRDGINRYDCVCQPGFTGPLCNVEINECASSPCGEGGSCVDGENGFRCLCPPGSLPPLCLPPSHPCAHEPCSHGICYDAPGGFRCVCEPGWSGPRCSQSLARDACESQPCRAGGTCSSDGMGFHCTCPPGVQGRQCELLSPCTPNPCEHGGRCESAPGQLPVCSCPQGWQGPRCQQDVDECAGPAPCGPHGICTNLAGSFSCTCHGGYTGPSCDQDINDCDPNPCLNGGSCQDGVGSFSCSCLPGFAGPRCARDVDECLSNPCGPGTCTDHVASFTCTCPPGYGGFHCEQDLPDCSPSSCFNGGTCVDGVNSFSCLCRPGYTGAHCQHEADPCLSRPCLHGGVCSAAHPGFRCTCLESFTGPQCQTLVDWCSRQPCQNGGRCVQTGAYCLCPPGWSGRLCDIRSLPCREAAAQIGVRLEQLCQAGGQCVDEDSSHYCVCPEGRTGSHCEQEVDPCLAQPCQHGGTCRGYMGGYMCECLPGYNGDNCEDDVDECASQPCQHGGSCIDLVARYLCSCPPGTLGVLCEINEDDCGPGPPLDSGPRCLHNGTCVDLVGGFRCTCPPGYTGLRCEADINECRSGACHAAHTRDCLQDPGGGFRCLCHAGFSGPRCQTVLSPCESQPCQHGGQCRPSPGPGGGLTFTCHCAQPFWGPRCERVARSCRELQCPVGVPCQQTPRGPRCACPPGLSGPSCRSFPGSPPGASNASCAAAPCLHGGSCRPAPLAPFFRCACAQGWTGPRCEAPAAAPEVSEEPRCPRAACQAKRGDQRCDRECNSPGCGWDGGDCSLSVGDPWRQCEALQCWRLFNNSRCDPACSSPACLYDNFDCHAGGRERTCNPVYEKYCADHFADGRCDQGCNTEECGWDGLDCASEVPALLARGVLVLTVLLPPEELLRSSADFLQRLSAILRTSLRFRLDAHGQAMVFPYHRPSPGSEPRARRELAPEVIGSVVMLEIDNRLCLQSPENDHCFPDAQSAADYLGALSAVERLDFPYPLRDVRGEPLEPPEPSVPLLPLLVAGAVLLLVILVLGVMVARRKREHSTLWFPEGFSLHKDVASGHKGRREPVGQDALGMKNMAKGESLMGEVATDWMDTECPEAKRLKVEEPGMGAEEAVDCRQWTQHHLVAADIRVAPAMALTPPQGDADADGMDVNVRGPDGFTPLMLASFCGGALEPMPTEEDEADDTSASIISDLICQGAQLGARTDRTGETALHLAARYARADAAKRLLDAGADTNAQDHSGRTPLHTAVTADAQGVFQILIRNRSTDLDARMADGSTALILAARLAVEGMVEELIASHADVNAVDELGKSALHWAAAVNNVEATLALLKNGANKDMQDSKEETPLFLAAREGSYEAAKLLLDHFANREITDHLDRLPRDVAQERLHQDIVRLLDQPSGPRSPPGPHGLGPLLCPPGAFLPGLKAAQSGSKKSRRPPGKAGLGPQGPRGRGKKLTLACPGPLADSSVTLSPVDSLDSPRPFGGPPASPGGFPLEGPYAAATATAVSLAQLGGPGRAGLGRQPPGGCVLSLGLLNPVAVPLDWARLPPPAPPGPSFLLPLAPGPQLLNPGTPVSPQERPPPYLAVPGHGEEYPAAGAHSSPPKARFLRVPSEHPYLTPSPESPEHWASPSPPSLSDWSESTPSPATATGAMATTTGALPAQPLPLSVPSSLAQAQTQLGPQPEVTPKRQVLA
Follistatin-related protein 3 (Homo sapiens), sequence (O95633 whole entry, looked up): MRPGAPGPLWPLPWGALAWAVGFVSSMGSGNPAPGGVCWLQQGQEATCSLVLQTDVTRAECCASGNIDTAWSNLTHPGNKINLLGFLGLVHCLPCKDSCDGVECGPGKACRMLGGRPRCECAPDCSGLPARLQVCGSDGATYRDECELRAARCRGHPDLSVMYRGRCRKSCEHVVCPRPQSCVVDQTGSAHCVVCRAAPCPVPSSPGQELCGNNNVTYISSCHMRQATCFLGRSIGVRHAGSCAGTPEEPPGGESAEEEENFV
Fibroblast growth factor 10 (Homo sapiens), sequence (O15520 whole entry, looked up): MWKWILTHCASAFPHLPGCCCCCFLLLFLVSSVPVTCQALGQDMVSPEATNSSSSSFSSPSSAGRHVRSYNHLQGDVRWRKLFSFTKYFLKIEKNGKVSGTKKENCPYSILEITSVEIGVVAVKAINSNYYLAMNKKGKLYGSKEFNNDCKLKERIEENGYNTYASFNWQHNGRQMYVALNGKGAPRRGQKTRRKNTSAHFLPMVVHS
Epidermal growth factor receptor (Homo sapiens), sequence (P00533 whole entry, looked up): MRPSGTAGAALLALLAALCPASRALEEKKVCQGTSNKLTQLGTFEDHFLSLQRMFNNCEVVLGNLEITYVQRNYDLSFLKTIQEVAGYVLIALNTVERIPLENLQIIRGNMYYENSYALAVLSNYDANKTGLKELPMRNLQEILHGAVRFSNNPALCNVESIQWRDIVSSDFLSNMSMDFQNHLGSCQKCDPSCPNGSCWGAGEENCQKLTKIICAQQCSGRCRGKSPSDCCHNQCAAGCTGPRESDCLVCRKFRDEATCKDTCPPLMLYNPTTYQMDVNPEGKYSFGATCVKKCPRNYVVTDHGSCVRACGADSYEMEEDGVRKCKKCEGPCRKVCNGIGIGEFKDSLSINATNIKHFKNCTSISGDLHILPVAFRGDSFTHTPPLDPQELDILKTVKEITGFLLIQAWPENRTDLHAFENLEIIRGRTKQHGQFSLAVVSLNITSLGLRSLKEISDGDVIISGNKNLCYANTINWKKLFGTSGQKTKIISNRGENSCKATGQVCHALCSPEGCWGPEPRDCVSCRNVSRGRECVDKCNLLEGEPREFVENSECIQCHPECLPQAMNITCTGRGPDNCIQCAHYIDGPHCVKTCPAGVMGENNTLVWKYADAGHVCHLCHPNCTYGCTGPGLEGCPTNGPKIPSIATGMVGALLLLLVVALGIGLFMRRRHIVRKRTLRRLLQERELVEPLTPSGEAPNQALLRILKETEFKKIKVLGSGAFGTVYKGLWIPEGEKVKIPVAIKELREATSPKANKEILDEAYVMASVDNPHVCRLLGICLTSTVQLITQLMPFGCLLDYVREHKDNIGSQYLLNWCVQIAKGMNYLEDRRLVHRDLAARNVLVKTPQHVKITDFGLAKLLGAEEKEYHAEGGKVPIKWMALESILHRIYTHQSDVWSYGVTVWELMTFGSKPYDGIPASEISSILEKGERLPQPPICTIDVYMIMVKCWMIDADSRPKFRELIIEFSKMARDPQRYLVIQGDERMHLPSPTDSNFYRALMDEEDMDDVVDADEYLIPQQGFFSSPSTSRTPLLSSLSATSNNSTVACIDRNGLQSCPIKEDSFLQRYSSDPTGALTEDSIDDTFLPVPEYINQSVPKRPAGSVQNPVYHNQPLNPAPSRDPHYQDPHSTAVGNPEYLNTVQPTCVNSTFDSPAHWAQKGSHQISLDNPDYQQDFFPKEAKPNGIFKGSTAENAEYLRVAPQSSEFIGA
Dickkopf-related protein 1 (Homo sapiens), sequence (O94907 whole entry, looked up): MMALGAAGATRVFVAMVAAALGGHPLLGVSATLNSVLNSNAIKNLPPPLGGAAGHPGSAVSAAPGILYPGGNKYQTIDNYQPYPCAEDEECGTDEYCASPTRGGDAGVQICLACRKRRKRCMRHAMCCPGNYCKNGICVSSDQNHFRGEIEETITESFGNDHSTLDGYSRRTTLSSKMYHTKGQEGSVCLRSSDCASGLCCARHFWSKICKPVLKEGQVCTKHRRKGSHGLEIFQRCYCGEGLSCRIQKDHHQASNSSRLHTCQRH

In the case of `CC(C)C[C@H]1NC(=O)[C@@]23C(=O)N[C@@H](Cc4ccccc4)C2[C@H](C)[C@@]2(C)O[C@H]2C3/C=C/C/C=C\CNC(=O)[C@@H]2CCCN2C1=O` (stereo not given in full), the composite z-score in assay [1] is 1.52; in assay [5] it was 1.58; in assay [7], -0.147; in assay [8], 0.588; in assay [9] it was 0.696; in assay [10] it was -0.008. The composite z-score in assay [11] was 0.903; in assay [12], -0.244; in [13], -0.575; in assay [15], 0.815; in assay [16] it was 0.47; in assay [17], 0.139. Moreover, the composite z-score in assay [18] turned out to be 0.572; in assay [19], 0.668; in assay [20], 0.918. In addition, the z-score is -0.397 (inactive) in assay [2]; -1.08 (inactive) in assay [3]; -0.579 (inactive) in assay [4]; -1.14 (inactive) in assay [6]; 0.091 (inactive) in assay [14].

On to `COc1ccccc1CN1C(=O)c2ccccc2[C@@H](C(=O)NCCCN(C)C)[C@@H]1c1ccc(CO)cc1`, for which the composite z-score in assay [1] was -1.06; in assay [5], -1.07; in assay [7] it was -0.135; in [8], -0.649; in assay [9], -0.784; in [10], -0.111. For the same compound, the composite z-score is 1.31 in [11]; 0.503 in assay [12]; -0.205 in [13]; 0.0373 in assay [15]; -0.841 in [16]; -0.127 in assay [17]. Also, the composite z-score was -0.235 in [18], 0.271 in [19] and 0.545 in [20]. Besides, the z-score in assay [2] is -0.376 (inactive); in assay [3] it was -2.26 (inactive); in assay [4], -1.63 (inactive); in [6], 0.874 (inactive); in assay [14] it was -0.0655 (inactive).

Turning to `CCOC(=O)C1=C(C(=O)OCC)N(S(=O)(=O)CC[Si](C)(C)C)[C@H](c2ccccc2)CC1`, the composite z-score is 1.03 in [1]; 1.84 in [5]; 0.138 in [7]; 0.472 in [8]; 1.07 in assay [9]; 0.108 in assay [10]. Moreover, the composite z-score in assay [11] turned out to be 0.461; in assay [12] it was 0.879; in assay [13] it was 0.845; in assay [15], 0.8; in assay [16], 1; in assay [17], 0.313. Further, the results for the composite z-score in assay [18], in [19] and in [20] were 0.971, -0.111 and 0.955, respectively. Besides, the z-score in assay [2] is 0.807 (inactive); in assay [3], 1.83 (inactive); in [4], 1.85 (inactive); in assay [6], -0.219 (inactive); in [14], 0.37 (inactive).

Turning to `O=C1OCCC/C=C\[C@H]2OC34C=CCN(Cc5ccccc5)C(=O)[C@H]3N(CCCCCO)C(=O)[C@@H]4C12` (stereo not given in full), the composite z-score in assay [1] is 1.01; in assay [5], 3.13; in assay [7], -0.166; in assay [8] it was -0.773; in assay [9], -0.0471; in assay [10] it was -0.245. In addition, the composite z-score in assay [11] was 1.21; in [12] it was -0.312; in [13] it was 0.312; in assay [15] it was -0.744; in assay [16], -0.823; in assay [17] it was -1.1. Also, the results for the composite z-score in assay [18], in assay [19] and in [20] were -0.808, -0.663 and 0.933, respectively. For the same compound, the z-score was -1.05 (inactive) in assay [2]; -2.16 (inactive) in assay [3]; 15.7 (active) in [4]; 0.549 (inactive) in [6]; -0.0325 (inactive) in assay [14].

`COCC(=C=CC[C@@H](O)c1cccc(OCCO)c1)C[C@@H](O)COCc1ccccc1`: the composite z-score in assay [1] is 0.881; in assay [5], 3.81; in assay [7] it was 0.217; in [8] it was 0.748; in [9], 0.0417; in assay [10] it was 0.19. The composite z-score in assay [11] was 0.264; in assay [12], 0.613; in assay [13] it was 0.67; in [15] it was 1.4; in assay [16], 1.19; in [17], -0.623. In addition, the composite z-score was 0.416 in assay [18], -0.267 in assay [19] and 0.717 in [20]. In addition, the z-score in [2] was -1.56 (inactive); in assay [3], -1.53 (inactive); in [4], -0.592 (inactive); in assay [6], 1.36 (inactive); in assay [14] it was -0.51 (inactive).

Source of the values: PubChem BioAssay.
